Measurements as given in PubChem BioAssay (EPA / NIEHS).
Calls of active or inactive are those of the source. How the source made its calls: active means hit-call score of the fitted dose curve at least 0.9, where 1 is the maximum; inactive means score below 0.9.

assay: ATG_M_06_CIS: Attagene CIS-FACTORIAL HepG2 Assay for M06 Transcription Factor (Internal Marker) (AID 2282950); conditions: HepG2 Attagene CIS-FACTORIAL M06 internal marker reporter; actives raise or lower the signal
Outline: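 HepG2 cells transiently transfected with cis-regulated multiple reporter transcription units were exposed to chemical for 24 h; reporter mRNA was quantified by RT-PCR, 6-FAM primer labelling, HpaI digestion and capillary electrophoresis, fitted bidirectionally against DMSO.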

outcome, inactive:
O=C1CCC(=O)N1Cl
OC1CCCCCCCCCCC1
COC(=O)c1cc(Cl)ccc1[N+](=O)[O-]
c1ccc2c(c1)ccc1ncccc12
O=C(Nc1ccccc1SSc1ccccc1NC(=O)c1ccccc1)c1ccccc1
Cc1cccc(OCCOc2cccc(C)c2)c1
c1ccc(CNCc2ccccc2)cc1
CC(C)CCCCCOC(=O)CCS
O=c1[nH]c(=O)c2[nH]c(=O)[nH]c2[nH]1
O=C(OCC1CCC2OC2C1)C1CCC2OC2C1 (stereo not drawn)
C=CC(=O)OCCOC(=O)C=C
O=c1[nH]nc(-c2ccc([N+](=O)[O-])o2)o1
CCOC(=O)CC(C(C)=O)C(C)=O
O=C1CCCN1CCO
CCCCCCCCC(=O)OCC
CC(C)C1=CC2=CC[C@@H]3[C@](C)(CCC[C@@]3(C)C(=O)O)[C@H]2CC1
O=C1CCCCCCCCCCC(=O)OCCO1
CCCCCCCCCCCCCCCCCC#N
CC(=O)Nc1ccc2c(c1)Cc1cc(NC(C)=O)ccc1-2
CCCCCCCCCCCCCOP(=O)(O)O
CC(C)(C)C1CCCCC1=O (stereo not drawn)
SCCc1cnccn1
COc1ccc(NC(C)=O)cc1N
CCC(CO)CO
COc1c2ccoc2cc2oc(=O)ccc12
O=C(Nc1ccccc1)c1ccccc1O
C=C[Si](OC(C)=O)(OC(C)=O)OC(C)=O
Cc1ccc2c(c1)C(=O)c1ccccc1C2=O
